A selection: hits, their analogues and other compounds. The true share with any hit is near 1%.
Hsp90 inh – displaces geldanamycin probe from tumor Hsp90; P07900; NCI-N417 lysate Hsp90, Cy3B-geldanamycin FP displacement; inhibition, % at 30 µM; actives 0.35% (n = 64,000); AID 429;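 active = inhibition above 50%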;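 note: 0% = tracer plus lysate wells and 100% = tracer alone without lysate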
DUSP1 inh – inhibitors of human MKP-1 phosphatase. P28562. recombinant MKP-1, OMFP hydrolysis fluorescence. inhibition, %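 (compounds tested at a single concentration somewhere between 10 and 100 µM)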. actives 0.15% (n = 65,000). AID 374;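 active = inhibition above about 50%, limit read from the data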;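 note: 0% = DMSO max control wells and 100% = wells with enzyme stopped by NaOH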
Target sequence (P28562 whole entry, looked up): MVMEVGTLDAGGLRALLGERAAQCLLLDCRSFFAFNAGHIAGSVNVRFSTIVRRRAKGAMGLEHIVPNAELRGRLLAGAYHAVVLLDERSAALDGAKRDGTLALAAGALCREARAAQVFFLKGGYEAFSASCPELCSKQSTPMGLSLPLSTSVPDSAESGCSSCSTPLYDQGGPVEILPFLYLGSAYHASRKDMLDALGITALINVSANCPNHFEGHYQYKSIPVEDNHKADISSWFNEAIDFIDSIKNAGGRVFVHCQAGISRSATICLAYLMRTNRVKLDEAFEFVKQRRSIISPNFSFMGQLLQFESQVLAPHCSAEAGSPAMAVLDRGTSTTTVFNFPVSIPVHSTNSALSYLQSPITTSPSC
SK-BR-3 tox 24h – SK-BR-3 proliferation inhibitors. SK-BR-3 viability, CellTiter-Glo ATP luminescence, 24 h; stronger effect = lower value. viability, % at 10 µM. actives 0.47% (n = 41,000);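 active = viability at or below the median of all test compounds minus 3 SD, in both replicates if run twice, cut at about 45% in these data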;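 note: 100% = median untreated cell wells and 0% = median positive control drug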
Cdc25B inh – human M-phase inducer phosphatase 2 inhibition; P30305; recombinant Cdc25B, OMFP fluorescence Ex485/Em525; inhibition, %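 (compounds tested at 10 µM final in the well)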; actives 0.1% (n = 65,000); AID 368; in the data active = inhibition above about 50%
WNV protease inh – inhibitors of West Nile virus NS2B-NS3 protease; WNV NS2B-NS3 protease, fluorogenic substrate Ex360/Em465; stronger effect = lower value; z-score (concentration not given with the values); actives 0.18% (n = 65,000); in the data active = z-score below about -3
Redox H2O2 0p5DTT – redox cycling H2O2 generation, Cdc25B counter-screen | EC50, µM | actives 50% (n = 30) | cell-free redox cycling H2O2 generation, 0.5 mM DTT | shares compounds with Cdc25B inh | AID 682; in the data active = EC50 below about 30 µM
Redox 1 DTT – redox cycling H2O2 generation, Cdc25B counter-screen; 30 tested, under 10 active; cell-free redox cycling H2O2 generation, 1 mM DTT; shares compounds with Cdc25B inh; EC50, µM; in the data active = EC50 below about 50 µM
Redox H2O2 – redox cycling H2O2 generation, MKP probe counter-screen | shares compounds with DUSP1 inh | DTT, phenol red/HRP | EC50, µM | 60 tested, under 10 active; call rule not given here
An asterisk follows results filed as active; . = no result given; ! = not confirmed by another sample.

SMILES | Hsp90 inh | DUSP1 inh | SK-BR-3 tox 24h | Cdc25B inh | WNV protease inh | others
COc1ccc(C(CC(=O)N2CCC3(CC2)OCCO3)NS(=O)(=O)c2ccc(F)cc2)cc1 (stereo unspecified) | 3 | 3 | . | 52* | 0.7
COc1ccc2c(c1)C13CCCCC1C(C2)N(C)CC3 (stereo unspecified) | -2 | . | . | . | .
CCOC(=O)c1c(N)n(Cc2ccco2)c2nc3ccccc3nc12 | 30 | 11 | 79 | 0 | 4.2
Cc1nc2cc(-c3cccc(F)c3)nn2c(C)c1CCC(=O)N1CCC2(CC1)OCCO2 | -5 | 60* | . | -6 | -0.82 | Redox H2O2=>50
CCCCn1c(NC(=O)c2ccco2)c(C(=O)OCC)c2nc3ccccc3nc21 | 72* | 22 | 90 | 33 | 1.3
NC(Cc1cc(O)c(O)cc1O)C(=O)O (stereo unspecified) | 94* | . | . | . | .
CN1[C@@H]2CC[C@H]1CC(OC(=O)C1C=Nc3ccccc31)C2 (stereo partly specified) | -3 | -11 | 101 | -9 | -1.4
COc1ccc2[nH]c(C[N+](C)(C)C)cc2c1 | -2 | . | . | . | .
COc1ccc2[nH]cc(CCN3CCCC3)c2c1 | -10 | . | . | . | .
CCCCCCn1c(N)c(C(=O)NCCN2CCOCC2)c2nc3ccccc3nc21 | -6 | 29 | 2.3* | -27 | 0.65
C[C@H]1C2Cc3ccc(O)cc3C1(C)CCN2CC1CC1 (stereo partly specified) | 1 | . | . | . | .
COc1cc2c(cc1OC)-c1c(OC)c(OC)cc3c1C(C2)N(C)CC3 (stereo unspecified) | 91* | 16 | 85 | 3 | 1.6
O=C1C=Cc2ccccc2C1=O | . | 94* | 96 | 99* | 0.18 | Redox H2O2 0p5DTT=26*;Redox 1 DTT=>50;Redox H2O2=>50
O=C1NC(=O)[C@]2(Cc3ccccc3N3CCN(c4ccccc4)CC32)C(=O)N1Cc1ccccc1 (stereo partly specified) | -2 | 22 | 82 | 8 | -4*
CCn1nc(-c2cccs2)nc2c(=O)n(C)c(=O)nc1-2 | 98* | 104* | 27* | 101* | -0.88 | Redox H2O2 0p5DTT=0.65*;Redox 1 DTT=1*;Redox H2O2=14*
COc1ccc(CNCC(=O)N2CCC3(CC2)OCCO3)cc1 | -1 | -3 | . | -1 | -0.84
C[C@H]1CCCC(=O)CCC/C=C/c2cc(O)cc(O)c2C(=O)O1 | 87* | 1 | 103 | -15 | -0.07
CCCCOCCCn1c(N)c(C(=O)OCCOC)c2nc3ccccc3nc21 | -2 | -14 | 68 | 30 | 0.79
C=CCN1CC[C@]23c4c5ccc(O)c4O[C@@H]2/C(=N/N=C2\CC[C@@]4(O)C6Cc7ccc(O)c8c7[C@@]4(CCN6CC=C)[C@@H]2O8)CC[C@@]3(O)C1C5 | 12 | . | . | . | .
CCN(CC)c1ncnc2c1ncn2[C@@H]1O[C@H](COP(=O)(O)OP(=O)(O)C(Br)(Br)P(=O)(O)O)[C@@H](O)[C@H]1O | -1 | . | . | . | .
CN1C2CCC1CC(OC(=O)CCN1CCCC1)C2 (stereo unspecified) | 0 | -2 | . | 77* | -0.33
N[C@H](CCCCCP(=O)(O)O)C(=O)O | -2 | . | . | . | .
COCCCn1c(N)c(C(=O)NCCC(C)C)c2nc3ccccc3nc21 | -11 | 55* | 135 | 5 | -0.38 | Redox H2O2=>50
C[Se]C[C@H](N)C(=O)O | -1 | . | . | . | .
NC(=O)CI | 1 | . | . | . | .
SMILES | Hsp90 inh | DUSP1 inh | SK-BR-3 tox 24h | Cdc25B inh | WNV protease inh | others
CN1CC[C@@]2(C)c3cc(O)ccc3N(C)C12 (stereo partly specified) | 91* | . | . | . | .
NCC#Cc1ccccc1 | 0 | . | . | . | .
CC(C)[C@@]1(NC(=O)[C@@H]2C[C@@H]3c4cccc5[nH]cc(c45)C[C@H]3N(C)C2)O[C@@]2(O)[C@@H]3CCCN3C(=O)[C@H](Cc3ccccc3)N2C1=O | 87*! | 7 | 137 | 2 | -0.87
CCCN(CCC)[C@@H]1CCc2c(F)ccc(O)c2C1 | -1 | . | . | . | .
CCn1c(O)c(C(=O)CC2NCCc3ccccc32)c(=O)n(CC)c1=S (stereo unspecified) | -8 | -15 | 3.2* | -6 | 0.81
CN(N=O)c1ccc(O)c(O)c1 | 93* | . | . | . | .
CCCC[N+]1(C)C2CC(OC(=O)[C@H](CO)c3ccccc3)CC1C1OC12 (stereo partly specified) | 2 | . | . | . | .

Screening data: PubChem, several laboratories
